Compound activity from PubChem.
Many of the other results were omitted from the sample, so hits are more common in it than they were.
GFP derepression: qHTS Assay for Epigenetic Modulators; mouse C127i GFP locus derepression, cytometry, 30 h; AID 597, 2007; actives 0.09% (n = 68,000); Potency, µM (highest dose often 46.1 µM), for inactives: top-dose GFP derepression (activation); also: % of control where 0% means no effect
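Read-out is the number of GFP-positive cells, scored as fluorescent objects 20 to 120 um wide, reflecting derepression of a silenced CMV-GFP reporter in murine C127i cells after 30 h compound exposure at 37 C.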
IkB sig inh: IkB Signaling | ABC-DLBCL IkBa-CBG/CBR dual luciferase ratio, 4 h; response scale: scaled: untreated 0%, proteasome inhibitor 100% | Potency, µM (series often up to 57.1 µM), without a hit: top-dose IkBa stabilization activation | actives 0.04% (n = 110,000); active = well fitted curve in the direction sought with a large enough effect in the signal ratio, not every such curve was filed as active; inconclusive = small, poorly fitted or top-dose-only effect, or a change in a side signal; the % refers to the signal ratio;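 also: potency is read from the fitted curve at half-maximal effect; the direction sought is a rising ratio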
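In this assay, an IκBα–CBG68 fusion accumulates when IKK-driven degradation is blocked; native CBR normalizes for cell number. OCI-Ly3 cells were treated 4 h with compound and doxycycline, then green and red light read after Chroma-Glo addition.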
CRE-bla Fsk: Cell signaling CRE-BLA (Fsk stim); Potency, µM (highest dose often 38.2 µM), without a hit: top-dose activity change, negative = inhibition, most hits filed as activators; AID 662, 2007; actives 2.5% (n = 71,000); CHO CRE-bla reporter (cAMP response element driving beta-lactamase), forskolin EC10, beta-lactamase ratio; active = well fitted activation curve with a large enough effect in the signal ratio, with a control signal flat, not every such curve was filed as active; inconclusive = small, poorly fitted or top-dose-only effect, or effect the other way, or a change in a side signal; the % refers to the signal ratio; also: potency is read from the fitted curve at half-maximal effect; % of control where 0% means no effect
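Using CellSensor CRE-bla CHO cells in Opti-MEM with 0.5% dialyzed FBS, compounds were titrated with EC10 NKH 477 for 3 h at 37 °C. CCF4 ratio (460/530 nm) gave %Activity; AC50 derived.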
HBB splicing: qHTS Assay for Modulators of Hemoglobin Beta Chain Splicing; actives 0.06% (n = 65,000); Potency, µM (doses to about 46.1 µM), without a hit: at the highest dose activation, hits mostly activators; HBB splicing reporter cell assay, activation; EGFP reporter with mutant IVS2-654 intron; response scale: normalised to 500 nM splice-correcting PNA; also: potency is read from the fitted curve at half-maximal effect; 0% is about no effect
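HeLa cells stably expressing EGFP interrupted by mutant beta-globin intron 2 (IVS2-654), 500/well in 2% FCS. Treated with compound for 2 days at 37C. Splicing correction scored as total well GFP intensity (488 nm excitation, 500-520 nm emission); 500 nM antisense PNA served as control.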
ERK AVP block: qHTS Assay for Inhibitors of the ERK Signaling Pathway using a Homogeneous Screening Assay; actives 0.99% (n = 72,000); HEK293-V1b, vasopressin-stimulated pERK AlphaScreen; Potency, µM (top dose mostly 57.5 µM), for the others: at the highest dose activity, negative = inhibition, most hits filed as inhibitors; AID 995, 2007; also: potency is read from the fitted curve at half-maximal effect; % is scaled to controls: 0 for no effect and ±100 for the full control effect; nearly all actives have a fitted effect of over 55% in size
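V1b-HEK293 cells; cpd 30 min 37C; 25 nM vasopressin 5 min; lyse 10 min; AlphaScreen beads 5 hr RT. Normalized to DMSO basal and 25 nM vasopressin; AC50 by Hill fit.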
Numbers without * were called inactive; ? = inconclusive; · = no result shown; ! = a repeat was not active; [ ] = dose if it differs, or a comment. Unless noted, calls follow the shape of the dose curve; as a rule, active = well fitted curve in the direction sought with a large enough effect; inconclusive = small, poorly fitted or top-dose-only effect, or another doubt; inactive = no such curve, though single readings can be large; an effect the other way counts as inactive or inconclusive.

SMILES	GFP derepression	IkB sig inh	CRE-bla Fsk	HBB splicing	ERK AVP block
COc1ccc(N2CSC3=C(C#N)C(c4cccc(OC)c4OC)CC(=O)N3C2)cc1 (configuration not stated)	·	4%	4µM*	0%	-22%
COc1cccc(NC(=O)CCc2nnc3n(CC(C)C)c(=O)c4ccccc4n23)c1	·	2%	·	·	·
CCOC(=O)c1ccc(-n2c(N)c(C(=O)NCc3ccco3)sc2=S)cc1	-1%	1%	1%	-1%	20µM*
CN1CCN(c2ncnc3ccc(-c4ccccc4C#N)cc23)CC1	-3%[9.22 µM]	-1%[11.4 µM]	10µM*	-2%	-16%
CCOCCCn1c(=N)c(C(N)=S)cc2c(=O)n3cccc(C)c3nc21	0%	-1%	13µM*	0%	?
CCNc1ncc2nc(C)c(=O)n(C[C@H]3CCCO3)c2n1	0%[9.22 µM]	0%[11.4 µM]	10µM*	1%	?
CCOc1ccccc1Nc1nc2ccccc2c2nncn12	·	0%	·	·	·
Cc1coc2c(C)c3oc(=O)c4c(c3cc12)CCC4	-6%	-3%	?	0%	?
CCn1c(=N)c(C(=O)NCc2cccnc2)cc2c(=O)n3cccc(C)c3nc21	-5%	0%	?	·	-8%
CC(=O)c1cccc(NC(=O)c2nc(-c3ccccc3)n(-c3ccccc3C)n2)c1	·	-1%	·	·	·
COc1cccc(/C=C/C2=CC3(C)CC2(C)C(c2cccc(OC)c2)CC3=O)c1 (configuration not stated)	·	·	·	0%[9.22 µM]	-21%[11.5 µM]
CCOC(=O)c1ccc(NC(=O)c2cc3ccccc3o2)cc1	2%	?	0%	8%	32µM*
Cc1cc2nc(-c3ccc(OCc4ccccc4)cc3)cc(C(F)(F)F)n2n1	·	-1%	·	·	·
CNC(=O)c1cc2c(=O)n3cccc(C)c3nc2n(C(C)C)c1=N	0%	1%	10µM*	0%	-22%
COCCn1c(=O)c(C)nc2cnc(Oc3ccc(OC)cc3)nc21	-4%[9.22 µM]	3%[11.4 µM]	?	1%	-13%
COc1ccccc1N1CCN(C(CNC(=O)C(=O)NCc2ccc(F)cc2)c2cccnc2)CC1 (configuration not stated)	·	-6%	·	·	·
CN(Cc1ccccc1)Cn1ccnc1	0%[9.22 µM]	0%[11.4 µM]	4%[7.6 µM]	2%[9.22 µM]	2%[11.5 µM]
O=C1CCCN1CCCNc1ncnc2c1[nH]c1ccc(Cl)cc12	0%	-1%	1µM*	-2%[0.369 µM]	?
CCOC(=O)c1c(C)n(C)c2ccc(OCC(O)CN3C(=O)c4ccccc4S3(=O)=O)cc12 (configuration not stated)	13%	0%	2µM*	1%	?
COc1ncc2nc(C)c(=O)n(Cc3cccs3)c2n1	-3%[9.22 µM]	0%[11.4 µM]	13µM*	1%	-20%
c1ccc(-n2c(SCc3nc(-c4cccs4)no3)nnc2-c2ccco2)cc1	0%	?	5µM*	0%	-22%
CCOC(=O)N1CCC(NC(=O)c2cc3c(-c4ccccc4F)nn(C)c3s2)CC1	3%	-5%	15%	-1%	5µM*
Cc1cccc(NC(=O)N2CCC3(CC2)Oc2ccccc2C(=O)N3Cc2ccccc2F)c1C	·	4%	·	·	·
Cc1cccc(-c2cc3nc4c(c(N5CCOCC5)n3n2)CCCC4)c1	-1%	?	2.5µM*	0%[57.5 µM]	-11%
COc1ccc2[nH]cc(CCNc3ncnc4ccc(-c5cccc(C#N)c5)cc34)c2c1	0%[9.22 µM]	-6%[11.4 µM]	2.5µM*	0%	-18%
SMILES	GFP derepression	IkB sig inh	CRE-bla Fsk	HBB splicing	ERK AVP block
COc1ccc(COn2c(=O)c(C)[n+]([O-])c3ccccc32)cc1OC	6%	-2%	10µM*	?	?
O=C(c1ccccc1)c1ccc(OCC(O)CN2CCCCC2)cc1 (configuration not stated)	-1%	2%	-23%	2%	-5%
Nc1c2ccccc2nc2ccccc12	·	?	13µM*	-1%	17%
Cc1ccc(Cl)cc1N1CCN(CCNC(=O)Nc2ccc(Cl)cc2)CC1	·	-2%	·	·	·
CCOCCCNC(=O)c1cc2c(=O)n3cccc(C)c3nc2n1C	·	4%	0.25µM*	1%	·
Fc1ccc2nc3[nH]c4ccccc4c3nc2c1	0%	-4%	7.9µM*	4%[0.369 µM]	?
C=CCn1c(N)c(C(=O)OC(C)CC)c2nc3ccccc3nc21 (configuration not stated)	2%	0%	13µM*	-3%[0.369 µM]	-19%
CCn1c(SCC(=O)N2CCCc3ccccc32)nc2ccccc2c1=O	0%	?	?	0%[57.5 µM]	-4%
COC(=O)c1ccc(C)c(NS(=O)(=O)c2ccc3c(c2)OCCO3)c1	-2%	3%	?	-2%[0.0738 µM]	?
COc1cccc(-c2cncnc2NCc2cnc(C)cn2)c1	0%[9.22 µM]	1%[11.4 µM]	3%	0%	-8%
COC(=O)c1ccc(Cn2cnc3c(cnn3-c3ccc(Cl)cc3)c2=O)o1	1%	2%	6.3µM*	1%	?
c1ccc(-c2csc3ncn4cnnc4c23)cc1	2%	1%	?	-2%	6.3µM*
CCn1ncc(Br)c1C(=O)Nc1sc2c(c1C(N)=O)CCC2	2%	-2%	2.5µM*	0%	-12%
Cc1ccc(C)c(OCCOCCn2c(-c3ccc(Br)cc3)nc3ccccc3c2=O)c1C	·	3%	·	·	·
Cc1cccc2cc(C#N)c(N3CCN(C)CC3)nc12	-4%	-1%	8%	·	4%
O=C1c2c(O)ccc(O)c2C(=O)c2c(NCCNCCO)ccc(NCCNCCO)c21	?	?	5%[17.1 µM]	3%[20.6 µM]	13µM*!
COc1ccc2[nH]cc(CCNc3ncnc4ccc(-c5ccccc5C#N)cc34)c2c1	3%[9.22 µM]	-9%[11.4 µM]	0%	0%	-13%
COc1ccccc1-n1c(=O)oc2ccc(Cl)cc2c1=O	0%	?	-11%	-3%	20µM*
CCCSC1=NC2(CCN(C(=O)NC3CCCCC3)CC2)N=C1c1ccc(OC)cc1	·	-2%	·	·	·
O=C1C=C[C@@H](O)[C@@H]2[C@H]3C(=O)N(c4ccc(F)cc4F)C(=O)[C@@H]3CC[C@@H]12	·	·	·	1%[9.22 µM]	11%[11.5 µM]
Cc1cc(NC(=O)CCCSc2nc(-c3ccco3)cc(C(F)(F)F)n2)no1	0%	2%	-9%	0%	-10%
COc1ccc(C)cc1NC(=O)Cc1c(C(=O)O)c(C)cn1C	·	1%	·	·	·
COc1ccc(-n2c(=O)c(C)nc3cnc(N4CCNCC4)nc32)cc1	2%[9.22 µM]	-1%[11.4 µM]	13µM*	1%	3%
C=CCN1C(=O)/C(=C2/Sc3ccccc3N2C)SC1=Nc1c(C)n[nH]c1C	2%	-1%	1.6µM*	·	-1%
Cc1ccccc1-c1nc(N2CCOCC2)c2ccccc2n1	-2%[9.22 µM]	0%[11.4 µM]	?	-1%	?
CC(=O)Nc1ccc(S(=O)(=O)Nc2nc3ccccc3nc2N2CCCC2)cc1	0%	0%	13µM*	1%[0.369 µM]	-9%
